# Source: PubChem BioAssay (National Center for Advancing Translational Sciences (NCATS))
# SW480 rereplic = DNA re-replication induction in SW480 cells; SW480 DNA re-replication, Hoechst DNA content imaging, 48 h; Potency, µM (doses to about 46.1 µM), for inactives: at the top dose re-replication activation, hits mostly activators; 1.8% of 340,000 active; AID 624297; note: % of control where 0% means no effect; nearly all actives have a fitted effect of over 55% in size
#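 Quantitative HTS format with DMSO vehicle controls; 48 hr drug incubation at 37 C, then 40 min Hoechst staining and scanning imager measurement at 405 nm excitation.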
# MCF10A rereplic = inducers of DNA re-replication in MCF 10A breast cells. MCF 10A DNA re-replication, Hoechst nuclear intensity, 48 h. Potency, µM (doses to about 46.1 µM), inactives show top-dose activity, positive = re-replication, usual class: activators. 2.9% of 350,000 active; note: % of control where 0% means no effect; nearly all actives have a fitted effect of over 50% in size
# KB-3-1 cytotox = KB-3-1 parental cell cytotoxicity; Potency, µM (top dose mostly 46.1 µM), actives largely listed as cytotoxic; AID 1347075; 1.4% of 400,000 active; KB-3-1 viability, CellTiter-Glo ATP luminescence, 72 h; note: % is set by controls: 0 for no effect and ±100 for the full control effect; nearly all actives have a fitted effect of over 60% in size
#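 Using CellTiter-Glo luminescence, growth of non-resistant KB-3-1 adenocarcinoma cells is assessed 72 h after pin-tool compound addition at 37 °C. Normalized responses across the concentration series yield fitted curves.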
# ELG1 repair inh = ELG1-dependent DNA repair inhibition | HEK293T ELG1-luciferase reporter, luminescence, 16 h; DNA damage induced by 5-fluorouridine | Potency, µM (series often up to 46.1 µM), without a hit: at the highest dose activity change, negative = inhibition, usual class: inhibitors | 2.3% of 330,000 active; note: % is set by controls: 0 for no effect and ±100 for the full control effect; nearly all actives have a fitted effect of over 55% in size
#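 DMSO vehicle served as the neutral condition. Each well held 2,000 cells given 5-fluorouridine plus compound; after 16 hr at 37 °C/5% CO2, ONE-Glo was added and luciferase measured 30 min later.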
# KB-V1 MDR tox = kills drug-selected multidrug resistant KB-V1 cells | 3.4% of 400,000 active | Potency, µM (top dose mostly 46.1 µM), most hits filed as cytotoxic | AID 1347076 | KB-V1 MDR cells viability, CellTiter-Glo, 72 h; note: % is set by controls: 0 for no effect and ±100 for the full control effect; nearly all actives have a fitted effect of over 60% in size
#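 Drug-selected KB-V1 cells, grown in DMEM lacking phenol red with 10% FBS, receive compound titrations; after three days at 37 degrees C, surviving cell ATP is quantified by CellTiter-Glo luminescence and responses normalized and curve-fitted.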
# * = called active by the depositor; i = inactive; ? = inconclusive; / = no result shown; ! = not confirmed by another sample; [ ] = remark or other dose. The list is not random: actives were taken first. Their share in the collection is about 8.2%. Calls come from the whole dose curve; as a rule, active = well fitted curve in the direction sought with a large enough effect; inconclusive = small, poorly fitted or top-dose-only effect, or another doubt; inactive = no such curve, though single readings can be large; an effect the other way counts as inactive or inconclusive. Potency is the fitted concentration of half-maximal effect.
SMILES,SW480 rereplic,MCF10A rereplic,KB-3-1 cytotox,ELG1 repair inh,KB-V1 MDR tox
CCOC(=O)C1OC1(c1ccccc1)c1ccccc1 (centres undefined),1%,8%,i,/,i
C/C=C(/CCC1NCCc2c1[nH]c1ccccc21)[Si](C)(C)C (centres undefined),?,?,18µM*,/,12µM*
O=C(CCCN1C(=O)/C(=C/c2ccccc2Cl)SC1=S)N1CCOCC1,?,?,?,?,i
CCCCC1(Cc2ccc([N+](=O)[O-])cc2)C(=O)N(c2ccccc2)N(c2ccccc2)C1=O,14%,?,?,2%,16µM*
O=C(c1ccc(CS(=O)Cc2ccc(Cl)cc2)o1)N1CCN(c2cccc(Cl)c2)CC1 (centres undefined),-2%,?,i,?,?
CCCn1c(CC)nc([N+](=O)[O-])c1S(=O)(=O)c1ccccc1,?,3.7µM*,?,?,i
Cc1c(C(=O)NCc2cccc(Cl)c2)sc(=O)n1Cc1cccc(F)c1,/,/,i,/,18µM*
COc1ccc(N(C)C(=O)c2cn(CC(C)C)c(=O)c3cc(OC)c(OC)cc23)cc1,3%,-1%,i,?,i
CC(=O)Nc1ccc(-c2ccnc3c2CC(C(=O)Nc2ccccc2)O3)cc1 (centres undefined),/,/,21µM*,/,?
CC(C)(C)n1nnnc1C(c1cccnc1)N(Cc1ccccc1)Cc1cccs1 (centres undefined),26%,?,?,-3%,21µM*
COc1ccc(Cc2c(-c3ccc(F)cc3)nc3c(C)cc(Br)cn23)c(C)c1,/,/,i,/,i
CCOc1ccc(NC(=O)c2ccc3c(=O)n(-c4ccc(OC)cc4OC)c(=S)[nH]c3c2)cc1,/,/,/,8.2µM*,/
O=C(/C=C/c1cccnc1)c1ccc(NC(=O)c2cccc(Br)c2)cc1,2%,2%,?,?,7.9µM*
CCOC(=O)Nc1ccc2c(c1)N(C(=O)CNC)c1ccccc1CC2,-17%,?,i,21%,i
NC(=O)C1CCN(C(=S)c2ccc(-c3ccc(Br)cc3)o2)CC1,-2%,0%,i,?,i
C(=N\n1cnnc1)/c1cccc(Oc2ccccc2)c1,21%,730%[0.0737 µM],i,1%,i
CC(=O)c1ccc(-c2cnc3c(NC=O)cc(-c4ccccc4Oc4ccccc4)cn23)cc1,/,/,12µM*,/,?
COC(=O)c1ccccc1NC1=C/C(=N\S(=O)(=O)c2cccs2)c2ccccc2C1=O,4.6µM*,18µM*,?,5.2µM*,18µM*!
Cc1cccc(C)c1NC(=O)C(c1ccccc1)N1CCN(c2ccc(C(F)(F)F)cn2)CC1 (centres undefined),/,/,i,/,i
CN(C)C1CN(Cc2cn(Cc3ccc(Cl)cc3)nn2)S(=O)(=O)C1 (centres undefined),/,/,i,/,i
COc1ccc(/C=C(/C(=O)Nc2ccccc2C(=O)N2CCCC2)c2ccccc2)cc1,10%,9%,i,23µM*,?
CCN(C(=O)COC(=O)c1cc(-c2cccc3ccccc23)nc2ccccc12)C1CCS(=O)(=O)C1 (centres undefined),11%,4%,i,-28%,18µM*
CC(=O)c1ccc(NC(=O)CSc2nc3nn(-c4ccccc4)c(=O)c-3c3n2CCCCC3)cc1,2%,0%,i,/,i
Cc1nc(-c2ccccn2)sc1C(=O)Nc1ccc(F)cc1F,-10%,-2%,i,?,10µM*
O=C(/C=C/c1ccc(F)cc1)N1CCN(c2ccccn2)CC1,-12%,4%,i,?,i
SMILES,SW480 rereplic,MCF10A rereplic,KB-3-1 cytotox,ELG1 repair inh,KB-V1 MDR tox
CC(C)[C@@H]1Cc2[nH]c(=S)[nH]c(=O)c2[C@H](CCc2ccccc2)O1,/,/,i,/,i
COc1ccc(NC(=O)C[C@H]2C(=O)N(c3ccc(OC)cc3)C[C@@H]2CSC)cc1,/,/,i,/,?
Cc1ccc(C(=O)Cc2ccccc2)cc1,-5%,4%,i,/,i
Cc1ccc(-n2c(-c3ccc(Br)cc3)n[nH]c2=S)c(C)c1,/,/,i,/,?
CCOC(=O)C1CCN(S(=O)(=O)c2ccc3c(c2)NC(=O)CS3)CC1,?,1%,i,-17%,i
CC(Oc1ccccc1)C(=O)Nc1ccc(NC(=O)c2ccccc2)cc1 (centres undefined),-7%,0%,i,10%,i
O=C(CCc1ccccc1)NC(c1cccs1)c1cc(Cl)c2cccnc2c1O (centres undefined),?,?,?,?,2.1µM*
